# Measured values from PubChem BioAssay (NCATS).
# Results filed as inconclusive are left out. A call without a number means that no potency is given here. Calls of active or inactive are those of the source. The call rests on the fitted dose curve; in most records, active means well fitted inhibition curve with a large enough effect; inconclusive means small, poorly fitted or top-dose-only effect; inactive means flat fitted curve, though single readings scatter.
# How the values were obtained:
# [1] = test system: CRL-7250; test: qHTS assay to identify novel small-molecules to repurpose for Merkel cell carcinoma treatment (AID 1296009); conditions: MCC and control cell lines, CellTiter-Glo viability, 72 h; series mostly up to 44.8 µM
# Method in brief: (§1)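 Dose-response viability screen; 72 hr exposure at 37 degree celsius; CellTiter-Glo added, 10 min room temperature, luminescence read; RLUs scaled between no-cell and DMSO wells.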
# [2] = test system: PC15; test: qHTS profiling for inhibitors of Plasmodium falciparum proliferation (AID 504749); further: potency means the concentration at half of the fitted maximal effect; conditions: P. falciparum in erythrocytes, SYBR Green DNA, 72 h; series mostly up to 28.7 µM
# Method in brief: (§2)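 Each compound contacts P. falciparum-infected red blood cells for 72 h at 37 C; lysis buffer (Tris, EDTA, saponin, Triton X, SYBR Green I) is added and fluorescence measured next morning; values normalized to controls.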
# [3] = test system: PC49; test: as above; conditions: P. falciparum in erythrocytes, SYBR Green DNA, 72 h; series mostly up to 28.7 µM
# Method in brief: as §2
# [4] = test system: SC27B; test: as above; conditions: P. falciparum in erythrocytes, SYBR Green DNA, 72 h; series mostly up to 28.7 µM
# Method in brief: as §2
# [5] = test system: TAB109; test: as above; conditions: P. falciparum in erythrocytes, SYBR Green DNA, 72 h; series mostly up to 28.7 µM
# Method in brief: as §2
# [6] = test system: TAB113; test: as above; conditions: P. falciparum in erythrocytes, SYBR Green DNA, 72 h; series mostly up to 28.7 µM
# Method in brief: as §2
# [7] = test system: W2; test: as above; conditions: P. falciparum in erythrocytes, SYBR Green DNA, 72 h; series mostly up to 28.7 µM
# Method in brief: as §2
# [8] = test system: PC26; test: as above; conditions: P. falciparum in erythrocytes, SYBR Green DNA, 72 h; series mostly up to 28.7 µM
# Method in brief: as §2
# [9] = test system: TAB165; test: as above; conditions: P. falciparum in erythrocytes, SYBR Green DNA, 72 h; series mostly up to 28.7 µM
# Method in brief: as §2
# [10] = test system: MCC-13; test: qHTS assay to identify novel small-molecules to repurpose for Merkel cell carcinoma treatment (AID 1296009); conditions: MCC and control cell lines, CellTiter-Glo viability, 72 h; series mostly up to 46 µM
# Method in brief: as §1
# [11] = test system: MCC-26; test: as above; conditions: MCC and control cell lines, CellTiter-Glo viability, 72 h; series mostly up to 46 µM
# Method in brief: as §1
# [12] = test system: MKL-1; test: as above; conditions: MCC and control cell lines, CellTiter-Glo viability, 72 h; series mostly up to 46 µM
# Method in brief: as §1
# [13] = test system: MKL-2; test: as above; conditions: MCC and control cell lines, CellTiter-Glo viability, 72 h; series mostly up to 46 µM
# Method in brief: as §1
# [14] = test system: HACAT; test: as above; conditions: MCC and control cell lines, CellTiter-Glo viability, 72 h; at 44.8 µM (top of the series) unless noted
# Method in brief: as §1
# Further: nearly all actives have a fitted effect of over 60% in size.
compound,measurement,setting,value
CC(c1cc2ccccc2s1)N(O)C(N)=O (stereo not given),outcome,[1],inactive
Cc1cc2c(s1)Nc1ccccc1N=C2N1CCN(C)CC1,outcome,[1],inactive
CCCNCC(O)COc1ccccc1C(=O)CCc1ccccc1 (stereo not given),outcome,[1],inactive
COC1=CC(=O)C[C@@H](C)[C@]12Oc1c(Cl)c(OC)cc(OC)c1C2=O,outcome,[1],inactive
O=c1[nH]c2ccccc2n1C1CCN(CCCC(c2ccc(F)cc2)c2ccc(F)cc2)CC1,Potency,[2],inactive
same,Potency,[3],inactive
same,Potency,[4],inactive
same,Potency,[5],inactive
same,Potency,[6],inactive
same,Potency,[7],3.79 µM (active)
CC(S)C(=O)NCC(=O)O (stereo not given),outcome,[1],inactive
NNCCc1ccccc1,outcome,[1],inactive
COc1cc2nc(N3CCN(C(=O)C4CCCO4)CC3)nc(N)c2cc1OC (stereo not given),outcome,[1],inactive
O=c1c(O)c(-c2ccc(O)c(O)c2)oc2cc(O)cc(O)c12,outcome,[1],inactive
O=c1[nH]c2ccccc2n1CCCN1CCC(n2c(=O)[nH]c3cc(Cl)ccc32)CC1,Potency,[2],7.94 µM (active)
same,Potency,[8],6.75 µM (active)
same,Potency,[3],inactive
same,Potency,[5],5.01 µM (active)
same,Potency,[9],4.47 µM (active)
same,Potency,[7],6.75 µM (active)
same,outcome,[1],inactive
same,Potency,[10],inactive
same,Potency,[11],inactive
same,Potency,[12],inactive
same,Potency,[13],inactive
C1N2CN3CN1CN(C2)C3,outcome,[1],inactive
CC(C(=O)O)c1cccc(C(=O)c2ccccc2)c1 (stereo not given),outcome,[1],inactive
CN(N=O)C(=O)N[C@@H]1[C@@H](O)[C@H](O)[C@@H](CO)O[C@@H]1O,outcome,[1],inactive
CC(C)Nc1cccnc1N1CCN(C(=O)c2cc3cc(NS(C)(=O)=O)ccc3[nH]2)CC1,outcome,[1],inactive
O=C1NC(c2ccccc2)(c2ccccc2)C(=O)N1COP(=O)(O)O,outcome,[1],inactive
Cc1[nH]cnc1CN1CCc2c(c3ccccc3n2C)C1=O,outcome,[1],inactive
O=C(c1ccc(OCCN2CCCCC2)cc1)c1c(-c2ccc(O)cc2)sc2cc(O)ccc12,outcome,[1],inactive
CCN(CC)CCOC(=O)C1(C2CCCCC2)CCCCC1,outcome,[1],inactive
CC(C)(C(=O)O)c1ccc(C(O)CCCN2CCC(C(O)(c3ccccc3)c3ccccc3)CC2)cc1 (stereo not given),outcome,[1],inactive
Cc1cnc(C(=O)NCCc2ccc(S(=O)(=O)NC(=O)NC3CCCCC3)cc2)cn1,outcome,[1],inactive
Cc1ccnc2c1NC(=O)c1cccnc1N2C1CC1,outcome,[1],inactive
CC(=O)Nc1nnc(S(N)(=O)=O)s1,outcome,[1],inactive
Cc1ccc(S(=O)(=O)NC(=O)NN2CCCCCC2)cc1,outcome,[1],inactive
CS(=O)(=O)OCCCCOS(C)(=O)=O,outcome,[1],inactive
Cc1ccc(S(=O)(=O)NC(=O)NN2CC3CCCC3C2)cc1 (stereo not given),outcome,[1],inactive
CC12CC3CC(C)(C1)CC(N)(C3)C2,outcome,[1],inactive
C=C(C)[C@H]1Cc2c(ccc3c2O[C@@H]2COc4cc(OC)c(OC)cc4[C@@H]2C3=O)O1,Potency,[2],inactive
same,Potency,[8],inactive
same,Potency,[3],inactive
same,Potency,[4],inactive
same,Potency,[5],inactive
same,Potency,[6],inactive
same,Potency,[9],inactive
Oc1cn2c(n1)Nc1ccc(Cl)c(Cl)c1C2,outcome,[1],inactive [at 17.4 µM]
NC12CC3CC(CC(C3)C1)C2,outcome,[1],inactive
Cc1nc(-c2ccc(OCC(C)C)c(C#N)c2)sc1C(=O)O,outcome,[1],inactive
COC(c1ccccc1)(c1ccccc1)[C@H](Oc1nc(C)cc(C)n1)C(=O)O,outcome,[1],inactive
O=C1N=C(O)CN1/N=C/c1ccc(-c2ccc([N+](=O)[O-])cc2)o1,outcome,[1],inactive
NC(=O)c1cn(Cc2c(F)cccc2F)nn1,outcome,[1],inactive
CC1OC(C)OC(C)O1 (stereo not given),Potency,[2],inactive
same,Potency,[8],inactive
same,Potency,[3],inactive
same,Potency,[4],inactive
same,Potency,[5],inactive
same,Potency,[6],inactive
same,Potency,[9],inactive
same,Potency,[7],inactive
same,outcome,[14],inactive
same,Potency,[10],inactive
same,Potency,[12],inactive
same,Potency,[13],inactive
COc1ccccc1OCC(O)COC(N)=O (stereo not given),outcome,[1],inactive
CN1CCC[C@@H]1Cc1c[nH]c2ccc(CCS(=O)(=O)c3ccccc3)cc12,outcome,[1],inactive
CNCC[C@H](Oc1cccc2ccccc12)c1cccs1,outcome,[1],inactive
CS(=O)c1ccc(-c2nc(-c3ccc(F)cc3)c(-c3ccncc3)[nH]2)cc1 (stereo not given),outcome,[1],inactive
